# Records with an inconclusive call do not appear. Activity calls are given as the source filed them. Unless noted, no cut-off is given here; in the data, nearly all actives have AC50 up to about 26 µM.
# Assays:
# [1] = growth inhibition of DIPG glioma cells, dose response, cell-based, SU-DIPG-XVII, MIPE5.0, CellTiter-Glo, qHTS (AID 1347060); settings: SU-DIPG-XVII viability, CellTiter-Glo ATP luminescence;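 for AC50: cells exposed to compound for 48 hours before viability readout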
# [2] = viability loss in pontine glioma line – cell-based, SU-DIPG-XXV, MIPE5.0, CellTiter-Glo, qHTS, dose response (AID 1347065); settings: CellTiter-Glo ATP luminescence;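 note: cells exposed to compound for 48 hours before ATP readout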
# [3] = JHH-DIPG-1 glioma cell viability, MIPE5.0 library, CellTiter-Glo luminescence, qHTS (AID 1347067); settings: JHH-DIPG-1 glioma viability, CellTiter-Glo ATP luminescence;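 note: cells exposed to compound for 48 hours before readout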
# [4] = SU-DIPG-XXV glioma cell viability, MIPE5.0 library, qHTS (AID 1347068; cut-off not given, nearly all actives have IC50 up to about 30 µM;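 for IC50: cells exposed to compound for 48 hours before viability readout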)
# [5] = sensitizers of A549 cells to miR-34 induction, primary screen, imaging, A549 dox-inducible miR-34, nuclei and caspase counts (AID 1347080;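 active = compounds whose cell count with miR-34 switched on is under 0.7 times the count with it off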); settings: A549 miR-34 inducible, Hoechst nuclei count, 48 h
# [6] = modifiers of HSF1 nuclear foci, imaging, Selleck Cancer Library (AID 1347162; in the data active = plate-normalised HSF1 focus index below about 0.46); settings: human cells, at 10 µM; SSMD: measured here: HSF1 foci SSMD mean; cell count: measured here: cell number; plate-normalised HSF1 focus index: stronger effect = lower value
# [7] = survival rescue of mitochondrial mutant cells in low glucose, primary screen, MELAS cybrids, Rieske KO mouse fibroblasts, CellTiter-Glo (AID 1508586;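 active = mean z-score across replicates of 1.96 or higher in either the MELAS or the Rieske mutant cell line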;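 note: z relative to plate mean and SD of compound and empty wells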)
# [8] = ovarian cancer cell viability with rucaparib, profiling panel, oncology-focused library, rucaparib conditional (AID 1508598;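 active = normalized viability below 100% at a tested concentration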); settings: patient-derived ovarian cancer cells, CellTiter-Glo viability, 144 h, stronger effect = lower value
compound,measurement,setting,value
Nc1cc(COc2c(Cl)cc(C[C@H](N)C(=O)O)cc2Cl)c2oc(-c3ccccc3)nc2c1,outcome,[1],inactive
same,outcome,[2],inactive
same,outcome,[3],inactive
same,outcome,[4],inactive
Cn1cc(C2=C(c3cn(C)c4cc([N+](=O)[O-])ccc34)C(=O)NC2=O)c2ccccc21,AC50,[1],0.332 µM (active)
same,AC50,[2],0.263 µM (active)
same,AC50,[3],0.468 µM (active)
same,IC50,[4],4.68 µM (active)
O=C([O-])C[O-].[Pt+2],outcome,[1],inactive
same,outcome,[2],inactive
same,outcome,[3],inactive
same,outcome,[4],inactive
Cn1c(-c2ccccc2C(F)(F)F)nnc1C12CCC(c3noc(C4CC(F)(F)C4)n3)(CC1)CC2,outcome,[1],inactive
same,outcome,[2],inactive
same,outcome,[3],inactive
same,outcome,[4],inactive
CC(C)(C)Sc1c(CC(C)(C)C(=O)O)n(Cc2ccc(Cl)cc2)c2ccc(OCc3ccc4ccccc4n3)cc12,AC50,[1],20.9 µM (active)
same,AC50,[2],20.9 µM (active)
same,AC50,[3],18.6 µM (active)
same,outcome,[4],inactive
CCC(CC)CC1(C(=O)Nc2ccccc2SC(=O)C(C)C)CCCCC1,outcome,[1],inactive
same,outcome,[2],inactive
same,outcome,[3],inactive
same,outcome,[4],inactive
same,fold change,"[5]; stronger effect = lower value, cell number ratio, induced over uninduced",0.89 (inactive)
same,fold change,[5]; measured here: relative caspase fold change +Dox/-Dox,0.858
same,cell count,"[5]; measured here: total cells with miR-34 induction, stronger effect = lower value",9550
same,cell count,[5]; measured here: total cells without miR-34 induction,10700
same,SSMD,[6],1.84
same,cell count,[6],6890
same,plate-normalised HSF1 focus index,[6],1.09 (inactive)
same,z-score,"[7]; MELAS cybrid survival, CellTiter-Glo 48 h, stronger effect = higher value",-0.325 (inactive)
same,z-score,"[7]; Rieske KO mouse fibroblast survival, CellTiter-Glo 72 h",1.25
same,viability,"[8]; at 0.000305 µM, OCI-C5x cells, with rucaparib 10 µM, 100% = cells with rucaparib alone",115% (inactive)
same,viability,"[8]; at 0.000305 µM, OCI-C5x cells, without rucaparib",112% (inactive)
same,viability,"[8]; at 0.000305 µM, OCI-P5x cells, with rucaparib 20 µM, 100% = cells with rucaparib alone",92.5% (active)
same,viability,"[8]; at 0.000305 µM, OCI-P5x cells, without rucaparib",91.2% (active)
same,viability,"[8]; at 0.00122 µM, OCI-C5x cells, with rucaparib 10 µM, 100% = cells with rucaparib alone",109% (inactive)
same,viability,"[8]; at 0.00122 µM, OCI-C5x cells, without rucaparib",105% (inactive)
same,viability,"[8]; at 0.00122 µM, OCI-P5x cells, with rucaparib 20 µM, 100% = cells with rucaparib alone",97.3% (active)
same,viability,"[8]; at 0.00122 µM, OCI-P5x cells, without rucaparib",96% (active)
same,viability,"[8]; at 0.00488 µM, OCI-C5x cells, with rucaparib 10 µM, 100% = cells with rucaparib alone",111% (inactive)
same,viability,"[8]; at 0.00488 µM, OCI-C5x cells, without rucaparib",114% (inactive)
same,viability,"[8]; at 0.00488 µM, OCI-P5x cells, with rucaparib 20 µM, 100% = cells with rucaparib alone",101% (inactive)
same,viability,"[8]; at 0.00488 µM, OCI-P5x cells, without rucaparib",99.6% (active)
same,viability,"[8]; at 0.0195 µM, OCI-C5x cells, with rucaparib 10 µM, 100% = cells with rucaparib alone",127% (inactive)
same,viability,"[8]; at 0.0195 µM, OCI-C5x cells, without rucaparib",110% (inactive)
same,viability,"[8]; at 0.0195 µM, OCI-P5x cells, with rucaparib 20 µM, 100% = cells with rucaparib alone",104% (inactive)
same,viability,"[8]; at 0.0195 µM, OCI-P5x cells, without rucaparib",108% (inactive)
same,viability,"[8]; at 0.0781 µM, OCI-C5x cells, with rucaparib 10 µM, 100% = cells with rucaparib alone",110% (inactive)
same,viability,"[8]; at 0.0781 µM, OCI-C5x cells, without rucaparib",115% (inactive)
same,viability,"[8]; at 0.0781 µM, OCI-P5x cells, with rucaparib 20 µM, 100% = cells with rucaparib alone",104% (inactive)
same,viability,"[8]; at 0.0781 µM, OCI-P5x cells, without rucaparib",103% (inactive)
same,viability,"[8]; at 0.313 µM, OCI-C5x cells, with rucaparib 10 µM, 100% = cells with rucaparib alone",99.9% (active)
same,viability,"[8]; at 0.313 µM, OCI-C5x cells, without rucaparib",121% (inactive)
same,viability,"[8]; at 0.313 µM, OCI-P5x cells, with rucaparib 20 µM, 100% = cells with rucaparib alone",107% (inactive)
same,viability,"[8]; at 0.313 µM, OCI-P5x cells, without rucaparib",103% (inactive)
same,viability,"[8]; at 1.25 µM, OCI-C5x cells, with rucaparib 10 µM, 100% = cells with rucaparib alone",113% (inactive)
same,viability,"[8]; at 1.25 µM, OCI-C5x cells, without rucaparib",126% (inactive)
same,viability,"[8]; at 1.25 µM, OCI-P5x cells, with rucaparib 20 µM, 100% = cells with rucaparib alone",107% (inactive)
same,viability,"[8]; at 1.25 µM, OCI-P5x cells, without rucaparib",102% (inactive)
same,viability,"[8]; at 5 µM, OCI-C5x cells, with rucaparib 10 µM, 100% = cells with rucaparib alone",110% (inactive)
same,viability,"[8]; at 5 µM, OCI-C5x cells, without rucaparib",120% (inactive)
same,viability,"[8]; at 5 µM, OCI-P5x cells, with rucaparib 20 µM, 100% = cells with rucaparib alone",103% (inactive)
same,viability,"[8]; at 5 µM, OCI-P5x cells, without rucaparib",108% (inactive)
CNCCCOc1cc(F)c(-c2c(Cl)nc3ncnn3c2N[C@@H](C)C(F)(F)F)c(F)c1,AC50,[1],0.0833 µM (active)
same,AC50,[2],0.118 µM (active)
same,AC50,[3],0.105 µM (active)
same,IC50,[4],0.235 µM (active)
CN[C@@H](C)C(=O)N[C@H](C(=O)N1CCC[C@H]1c1nc(C(=O)c2ccc(F)cc2)cs1)C1CCCCC1,outcome,[1],inactive
same,outcome,[2],inactive
same,outcome,[3],inactive
same,outcome,[4],inactive
C=CC(=O)N1CCC[C@H](n2c(=O)n(-c3ccc(Oc4ccccc4)cc3)c3c(N)ncnc32)C1,AC50,[1],0.59 µM (active)
same,AC50,[2],7.42 µM (active)
same,AC50,[3],0.742 µM (active)
same,outcome,[4],inactive
COC(=O)c1ccc([C@H]2c3[nH]c4ccccc4c3C[C@H](C(=O)OC)N2C(=O)CCl)cc1,AC50,[1],13.2 µM (active)
same,AC50,[2],5.25 µM (active)
same,AC50,[3],2.35 µM (active)
same,IC50,[4],14.8 µM (active)
CCCS(=O)(=O)c1nc(NC2CC2)cc(-c2ccc3c(ccn3C3CC(C)(C)NC(C)(C)C3)c2)n1,AC50,[1],3.93 µM (active)
same,AC50,[2],2.78 µM (active)
same,AC50,[3],2.78 µM (active)
same,IC50,[4],3.12 µM (active)
COCCNc1cc(NC(=O)N2CCCc3cc(CN4CCN(C)CC4=O)c(C=O)nc32)ncc1C#N,outcome,[1],inactive
same,outcome,[2],inactive
same,outcome,[3],inactive
same,outcome,[4],inactive
CCN(CC)CCCC[C@H](NC(=O)[C@H](CC(C)C)NC(=O)[C@H](C)NC(=O)[C@H](Cc1ccccc1)NC(=O)c1ccc(C(C)(C)C)cc1)C(=O)N[C@@H](CO)C(=O)OC,outcome,[1],inactive
same,outcome,[2],inactive
same,outcome,[3],inactive
same,outcome,[4],inactive
COc1cc2c(NC3CCN(C)CC3)nc(N3CCCN(C)CC3)nc2cc1OCCCN(C)C,outcome,[1],inactive
same,outcome,[2],inactive
same,outcome,[3],inactive
same,outcome,[4],inactive
C[C@H]1CNC(=O)c2cnn3ccc(nc23)N[C@H](C)c2cc(F)ccc2O1,AC50,[1],1.05 µM (active)
same,AC50,[2],0.934 µM (active)
same,AC50,[3],1.48 µM (active)
same,IC50,[4],2.95 µM (active)
Cc1c(F)cc(C(=O)NC2CC2)cc1-c1c(F)cn2c(C(C)(C)C)nnc2c1F,outcome,[1],inactive
same,outcome,[2],inactive
same,outcome,[3],inactive
same,outcome,[4],inactive
CCOc1cc(C(=O)N2CCC(N3CCN(C)CC3)CC2)ccc1Nc1ncc2c(n1)N(C1CCCC1)c1ccccc1C(=O)N2C,AC50,[1],23.5 µM (active)
same,AC50,[2],20.9 µM (active)
same,AC50,[3],26.3 µM (active)
same,IC50,[4],20.9 µM (active)
Cc1cnc(NC(=O)c2cc(Oc3cnc(C(=O)N(C)C)nc3)c3cc(C)oc3c2)cn1,outcome,[1],inactive
same,outcome,[2],inactive
same,outcome,[3],inactive
same,outcome,[4],inactive

# From PubChem BioAssay
